Several values for one entry are separate records, joined by “and”; a condition that tells them apart may be missing. Equal values may be shown once. In all, about 420,000 compounds went through this assay and about 64,000 (15%) were called active. Another 27% or so got no clear call; they are omitted. Not all results are given here. A number with no mark means an inactive call. The call rests on the fitted dose curve; in most records, active means well fitted inhibition curve with a large enough effect; inconclusive means small, poorly fitted or top-dose-only effect; inactive means flat fitted curve, though single readings scatter.
Test: qHTS for Inhibitors of human tyrosyl-DNA phosphodiesterase 1 (TDP1): qHTS in cells in absence of CPT; further: nearly all actives have a fitted effect of over 55% in size
Details: DT40 Tdp1-/- hTDP1 cells, no CPT, ATP luminescence, 48 h; activity change, negative = growth inhibition: at 46.2 µM (top of the series)
Procedure, shortened: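 Chicken DT40 Tdp1-/- cells stably complemented with human TDP1 were seeded at 400 cells/well with DMSO in place of 20 nM camptothecin. After compound pinning, cells grew at least 48 hr at 37 °C; viability read by CellTiter-Glo luminescence.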
On the % scale 0 is the no-effect control and ±100 the full control effect; potency means the concentration at half of the fitted maximal effect.

Compound | activity change, negative = growth inhibition [%] | Potency
CC(=O)c1cccc(NC(=O)N2CCCC2C(=O)NCCC(C)C)c1 (stereo unspecified) | -8.59 | 
Cc1ccc(N(Cc2ccc(C(=O)Nc3ccccc3C(=O)NCc3ccco3)cc2)S(C)(=O)=O)cc1C |  | 18.4 µM (active)
Cn1c(SCC(=O)c2cccs2)nnc1-c1ccco1 | 0.382 | 
CN(C(=O)COC(=O)Cn1cnc2c1c(=O)n(C)c(=O)n2C)C1(C#N)CCCCC1 | 0.855 | 
CC1CCC(NC(=O)CNC(=O)c2ccc3ccccc3c2)CC1 (stereo unspecified) | -29.2 | 
CCc1c(C)sc(NC(=O)C2c3ccccc3Oc3ccccc32)c1C(=O)OC(C)C | 0.406 | 
CCCNC(=O)C1(C)CCCN(C(=O)c2cccc(OC(C)=O)c2C)C1 (stereo unspecified) | 3.77 | 
COc1ccc(CCN2C(=O)c3oc4cc(C)cc(C)c4c(=O)c3C2c2ccccc2F)cc1OC (stereo unspecified) |  | 2.91 µM (active)
CCN1CCC2(CCN(Cc3cn[nH]c3-c3ccc(OC)c(F)c3)C2)C1 (stereo unspecified) | 2.99 | 
Cn1c(SCC(=O)c2ccccc2)ncc(C(=O)Nc2ccc(F)cc2)c1=O | -26.2 | 
Cc1c(NC(=O)c2cc(=O)c3ccccc3o2)c(=O)n(-c2ccccc2)n1C | 0.865 | 
Cc1cc(C)c(S(=O)(=O)c2ccc(F)cc2C)c(=O)[nH]1 | 2.94 | 
Cc1ccc(NC(=O)C2CCC(C(C)(C)C)CC2)cc1S(=O)(=O)N1CCOCC1 (stereo unspecified) |  | 20.6 µM (active)
COC(=O)COc1ccc(C2NC(=O)NC(C)=C2C(=O)NCc2ccccc2)cc1OC (stereo unspecified) | 7.11 | 
Cn1c(=O)c2c(n3c4ccccc4nc13)NC(=O)CC2c1cccc(Cl)c1 (stereo unspecified) | -26.7 | 
COc1cccc(-c2nc3nc(C)cc(C)n3c2NC2CCCCC2)c1 |  | 20.6 µM (active)
CCOC(=O)CNC(=O)CSc1ccc2nnc(-c3cccnc3)n2n1 | -1.35 | 
Nc1ncnc2nnsc12 | -6.84 | 
O=C(CCn1ccc([N+](=O)[O-])n1)Nc1nccs1 | -0.635 | 
COc1ccc(-c2c(C)cc3oc(=O)cc(-c4ccccc4)c3c2C)cc1OC |  | 23.1 µM (active)
CC(c1ccccn1)N(CCN(C)C)C(=S)Nc1ccccc1F (stereo unspecified) | -10.4 | 
CCC1Nc2ncnc(N3CCN(c4ccccc4)CC3)c2N(Cc2ccc(Cl)cc2)C1=O (stereo unspecified) |  | 20.6 µM (active)

Compound | activity change, negative = growth inhibition [%] | Potency
CCN(CC)S(=O)(=O)c1cccc(-c2n[nH]c(=S)n2/N=C/c2ccc(C(=O)OC)cc2)c1 | -12.8 | 
CCOC(=O)C1CN(S(=O)(=O)c2ccc(OC)cc2)c2cc(Cl)ccc2O1 (stereo unspecified) |  | 20.6 µM (active)
Cc1ccc(NC(=O)CSc2nnc(CNC(=O)c3ccccc3F)o2)cc1 | -1.98 | 
Cc1ccc(SCc2c(C(=O)N/N=C/c3cccnc3)nnn2-c2nonc2N)cc1 | -26.9 | 
COC(=O)c1sc(SC)c(S(=O)(=O)C(C)C)c1N/N=C(\C#N)S(=O)(=O)c1ccccn1 | -16.8 | 
O=C(CN1CCOC1=O)N1CCCC(Nc2ccc(F)c(F)c2)C1 (stereo unspecified) | -0.497 | 
Cc1nn(-c2ccc(F)cc2)c(Cl)c1/C=C(/CCC(=O)O)c1nc2ccccc2s1 | -22.9 | 
O=C(Nc1ccc([N+](=O)[O-])cc1)C1(c2ccccc2)CCOCC1 | -23.3 | 
CSc1ncccc1C(=O)OCC(=O)N1CCOCC1 | -3.53 | 
CCC1C(=O)NCCN1C(=O)c1ccc2nc(Cc3ccc(OC)cc3)oc2c1 (stereo unspecified) | 10.5 | 
Cc1cc(Nc2ccccc2)nc(N)n1 | -15.7 | 
CCCCNS(=O)(=O)CCNCc1ccccc1OC | -5.2 | 
Cc1ccc(OCc2nnc(NC(=O)OCC(C)C)s2)cc1 | -6.38 | 
Brc1ccc(CN2CC[C@H]3C=CCc4cccc(c43)C2)cc1 |  | 15.8 µM (active) and 20.6 µM (active)
Cc1ccc(S(=O)(=O)/N=C(/Nc2ccc3[nH]c(=O)[nH]c3c2)c2ccccc2)cc1 | -13.1 | 
Cc1ccc(S(=O)(=O)NC(=O)N2CCCC(C)(C)C2)cc1 | -5.23 | 
CCOC(=O)C1CCCN(S(=O)(=O)c2ccc(-n3cnnn3)c(C)c2)C1 (stereo unspecified) | -23.5 | 
COc1ccc(C(=O)NNC(=O)c2cnccn2)cc1[N+](=O)[O-] | -8.01 | 
CCOC(=O)C1(Cc2cccc(OC)c2)CCCN(C(=O)CCSC)C1 (stereo unspecified) | -24.5 | 
Cc1ccc(NC(=O)c2ccccn2)cc1S(=O)(=O)N1CCOCC1 | -6.82 | 
COc1cc(OC)c(NC(=O)c2nc(-c3ccncc3)no2)cc1Cl | -5.54 | 
O=C(Cc1ccccc1)NNS(=O)(=O)c1ccc([N+](=O)[O-])cc1 | -20.9 | 

Compound | activity change, negative = growth inhibition [%] | Potency
Cn1cc(C(=O)NCc2ccccc2F)cn1 | -12.8 | 
O=C(Cc1c(F)cccc1Cl)Nc1ccc(-n2cnnn2)cc1 | -10.1 | 
Cc1cccc(OCC(=O)OCC(=O)Nc2ccc(Cl)cn2)c1 | -2.9 | 
O=C1Nc2cc(Cl)c(Cl)cc2N(O)N1c1ccccc1Cl | 2.71 | 
COc1ccc2oc(=O)c(C(=O)N3CCN(c4ccccc4F)CC3)cc2c1 | -20 | 
Cc1ccc(C(=O)OC(C)CN2CCOCC2)cc1 (stereo unspecified) | -22 | 
Cc1ccc(NS(=O)(=O)c2ccc(-c3coc(C)n3)cc2)c(C)c1 | -28.1 | 
CC(C)c1ccc(NS(=O)(=O)c2ccc3[nH]cc(C(=O)NC4CCCC4)c(=O)c3c2)cc1 | -18 | 
O=C(O)C1CCN1C1CCCCC1 (stereo unspecified) | -3.77 | 
O=C(O)c1ccccc1OCc1ccccc1Cl | 0.336 | 
COc1cccc2c1C(=O)c1c(O)c3c(c(O)c1C2=O)CC(O)(C(C)=NNC(=O)c1ccc(Cl)c(Cl)c1)CC3OC1CC(N)C(O)C(C)O1 (stereo unspecified) |  | 0.164 µM (active)
Cc1ccc(C(=O)Nc2c(-c3ccccc3)[nH][nH]c2=O)cc1 |  | inactive
CCOc1ccc(/C=N/NC(N)=S)cc1 |  | 16.4 µM (active)
CC(OC(=O)CN1C(=O)COc2ccccc21)C(=O)NCc1ccc(F)cc1 (stereo unspecified) | -11.9 | 
CCc1ccccc1NC(=O)c1cnn(-c2ccc(F)cc2)c1C1CCNCC1 | -18.4 | 
CC1(C(=O)NS(=O)(=O)c2ccc(C#N)cc2)CCN1C(=O)c1ccc(C2CCCCC2)cc1 (stereo unspecified) | -14.8 | 
CCOc1ccc(NC(=O)C/C(C)=N/NC(=O)Cc2cccs2)cc1 | -1.31 | 
c1c2c(cc3sc(N4CCCCC4)nc13)OCCO2 | -22.8 | 
COc1ccc(Cl)cc1C(=O)OCC(=O)NCc1cccs1 | 22.9 | 
COc1ccc(NC(=O)CCNS(=O)(=O)c2ccc3c(c2)c(=O)n(C)c(=O)n3C)cc1OC | -28 | 
CCNC(=O)COC(=O)/C=C/c1c(C)nn(Cc2cccc(OC)c2)c1Cl | -26.6 | 
Cc1c(C(=O)N2CCCC2)oc2c1-c1nn(CC(=O)NCc3ccc(OC(C)C)cc3)cc1CC2 |  | 20.6 µM (active)

— PubChem BioAssay AID686978 (National Center for Advancing Translational Sciences (NCATS), 2013)
